ATXN2 expr inh: Primary qHTS for Inhibitors of ATXN expression; HEK-293 ATXN2-luciferase reporter, luminescence, 24 h; Potency, µM (titrated, usually from 57 µM), for the others: top-dose activity change, negative = inhibition, actives largely listed as inhibitors; actives 0.72% (n = 360,000); AID 1745845, 2022; further: potency means the concentration at half of the fitted maximal effect; on the % scale 0 is the no-effect control and ±100 the full control effect; nearly all actives have a fitted effect of over 55% in size
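ATXN2-luciferase reporter cells (luciferase flanked by upstream and downstream ATXN2 gene portions) were treated 24 h at 37 °C with compounds at up to 57 uM. SteadyGlo luminescence gave expression; GF-AFC fluorescence gave viability.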
uPA generation: qHTS for Inhibitors of Cell Surface uPA Generation; cell surface uPA generation assay, qHTS; Potency, µM (series often up to 38.3 µM), without a hit: at the highest dose activity change, negative = inhibition, usual class: inhibitors; actives 0.31% (n = 330,000); active means well fitted inhibition curve with a large enough effect; inconclusive means small, poorly fitted or top-dose-only effect; inactive means no such curve, though single readings can be large or run the other way; tested in mouse RAW 264.7 cells; further: potency means the concentration at half of the fitted maximal effect; on the % scale 0 is the no-effect control and ±100 the full control effect; nearly all actives have a fitted effect of over 55% in size
S2 tox: Viability Counterscreen for Primary qHTS for Inhibitors of ATXN expression; Potency, µM (highest dose often 56.7 µM), usual class: cytotoxic; actives 0.49% (n = 400,000); S2 cells (HEK-293 line with an ATXN2-luciferase reporter) viability, CellTiter-Fluor protease fluorescence, 24 h; further: potency means the concentration at half of the fitted maximal effect; nearly all actives have a fitted effect of over 40% in size
TGFb SMAD3 inh: qHTS for Inhibitors of TGF-b. Potency, µM (series often up to 46.1 µM), for inactives: top-dose activity, negative = inhibition, hits mostly inhibitors. AID 588855, 2011. actives 1.2% (n = 410,000). HepG2 CAGA-GFP TGF-b/SMAD3 reporter, GFP fluorescence, 18 h; TGF-beta stimulated, 500 pg/mL final; further: potency means the concentration at half of the fitted maximal effect; on the % scale 0 is the no-effect control and ±100 the full control effect; nearly all actives have a fitted effect of over 65% in size
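Smad-responsive CAGA-GFP expression was quantified in HEPG2 cells exposed to compounds and 500 pg/mL final TGF-beta for 18 h at 37 degrees C; unstimulated wells defined full inhibition.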
HepG2 tox: qHTS for Inhibitors of TGF-b: Cytotox Counterscreen. AID 588856, 2011. actives 0.76% (n = 410,000). Potency, µM (highest dose often 46.1 µM), for inactives: at the highest dose activity change, negative = cytotoxicity, usual class: cytotoxic. HepG2 CAGA-GFP viability, ATP luminescence, 18 h; further: potency means the concentration at half of the fitted maximal effect
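HepG2 CAGA-GFP cells (1000/well, DMEM with 1% FBS) received compound, then TGF-beta at 500 pg/mL final, and were incubated 18 hours at 37 degrees C. Viability was read by CellTiter-Glo luminescence. Media-only wells were set as complete cell-killing and DMSO as no toxicity.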
Giardia killer: Small Molecules that selectively kill Giardia lamblia: qHTS; Giardia lamblia trophozoite viability; activity change, % at 7.66 µM, hits read low; actives 0.15% (n = 340,000); AID 540267, 2011; in the data active means activity change below about -80%; inconclusive means between about -30% and that limit;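 further: parasites exposed to compound for two days anaerobically before the ATP read; on the % scale 0 is the no-effect control and ±100 the full control effect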
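ATP-content bioluminescence gauges trophozoite survival. Cells (100/well) receive compound and incubate anaerobically for 48 hrs at 37 deg C; detection reagent follows for 15-30 min at room temperature.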
An asterisk follows results filed as active; i = inactive; ? = inconclusive; . = no result given; ! = a repeat was not active. Sampled rows, rich in hits. Any-hit rate of the full collection: about 2.6%. Unless noted, the call rests on the fitted dose curve; in most records, active means well fitted curve in the direction sought with a large enough effect; inconclusive means small, poorly fitted or top-dose-only effect, or another doubt; inactive means no such curve, though single readings can be large; an effect the other way counts as inactive or inconclusive.

SMILES | ATXN2 expr inh | uPA generation | S2 tox | TGFb SMAD3 inh | HepG2 tox | Giardia killer
Cc1cc(C)nc(Nc2nc(C(N)Cc3ccc(C(F)(F)F)cc3)cs2)n1 (stereo not given) | -21% | . | ? | ? | 22µM* | .
CC1(C)Nc2cccc3c(N=Nc4ccc(N=Nc5ccccc5)c5ccccc45)ccc(c23)N1 | . | . | . | -4% | -29% | .
O=C1N[C@@H](c2ccccc2)COC(=O)[C@H](Cc2ccc(F)cc2)CC/C=C/C[C@H]1CC(=O)N(CCO)Cc1ccccc1 | ? | ? | ? | ? | -1% | -14
C/C(=N\NC(=O)c1ccc(N/N=C(\C)c2ccc(O)cc2)cc1)c1ccc(O)cc1 | . | ? | ? | 13µM* | 11µM* | 0
COc1cc(C(C)C)c(Oc2cnc(NC(CO)CO)nc2N)cc1I | 24µM* | . | . | . | . | .
Cc1cc(C(=O)Nc2nc(-c3ccccn3)cs2)ccc1[N+](=O)[O-] | ? | -1% | ? | ? | -26% | -16
CCN1c2ccccc2NC2C1C(C(C)=O)C(=O)N2c1ccc(Cl)cc1 (stereo not given) | -37% | -19% | i | 45% | -33% | 6
CCCCN1CCC2C=CCC(C(=O)O)C2C1=O (stereo not given) | . | . | . | 4% | 0% | 6
Cn1nnnc1Sc1ncnc2scc(-c3ccccc3Br)c12 | 25µM* | ? | ? | ? | -19% | 10
CC(C)Cc1nc2oc3c(Cl)ncnc3c2c2c1CCCC2 | 32µM* | 2% | ? | 17% | 5% | -11
COC(=O)C1=C(Cn2cnc3ccccc32)NC(=O)NC1c1cc(C)ccc1C (stereo not given) | -7% | -4% | i | 10% | -15% | 26
Cc1ccc(C(=O)N/C(=C\c2ccc(Br)cc2)c2nc(=S)[nH][nH]2)cc1 | ? | -6% | . | ? | 13µM* | 10
Cc1cc(C)n(S(=O)(=O)c2ccccc2[N+](=O)[O-])n1 | -16% | -3% | i | -5% | -2% | -87*
Cc1ccccc1OCC(=O)N/N=C/c1cn(C)c2ccccc12 | -10% | -9% | ? | -7% | -17% | -5
Cc1oc(-c2ccc(Cl)cc2)nc1CN1CCC(C(=O)NCCCN2CCCC(C)C2)CC1 (stereo not given) | ? | ? | ? | ? | 14µM* | 23
COc1ccc(C(CCNCc2ccccc2)c2ccc(F)cc2)cc1 (stereo not given) | -31% | -1% | i | 18µM* | -60% | 7
CC(=NNC(=S)N1CCC1)c1ccccn1 | 0.034µM*! | -9% | ? | ? | -28% | 1
O=C1CCN(S(=O)(=O)c2ccccc2)CCN1CCOCc1ccc(C(F)(F)F)cc1 | -16% | -7% | i | ? | -19% | -2
CC(C)N1CC(C(=O)Nc2ccc(Cl)c(Cl)c2)CC1=O (stereo not given) | -1% | -8% | i | -7% | 2% | 25
C(=C\c1ccnc2ccccc12)/c1ccccc1 | . | . | . | 3% | -23% | .
CN(CCO)C(=O)c1cn(C2CCCN(Cc3cc4ccccc4s3)C2)nn1 (stereo not given) | . | . | i | . | . | .
COc1ccccc1N1CCN(C(=O)C2CCCN(S(=O)(=O)c3ccc4c(c3)CCCN4C(C)=O)C2)CC1 (stereo not given) | 18µM*! | 1% | ? | ? | -7% | 6
O=C(Nc1ccccc1)C1=C(c2ccccc2)S(=O)(=O)CCS1(=O)=O | 5.6µM* | -15% | 8.9µM* | 2.5µM* | 2.5µM* | -2
COc1ccccc1-c1ccc(C(=O)N(C)CC2COCCO2)c(N2CCN(c3ccccc3F)CC2)n1 (stereo not given) | . | . | i | . | . | .
CSc1cccc(NC(=O)NCc2cccc(CNC(=O)Nc3cccc(SC)c3)c2)c1 | . | ? | ? | ? | 13µM* | -18
SMILES | ATXN2 expr inh | uPA generation | S2 tox | TGFb SMAD3 inh | HepG2 tox | Giardia killer
Cc1ccc(NC(C)c2cc(Cl)ccc2O)cc1 (stereo not given) | -3% | 4% | i | 0% | 11µM* | -15
CCCc1sc(N/N=C/c2ccccn2)nc1-c1ccc(Br)cc1 | 2.8µM* | ? | . | ? | -17% | 14
CCn1c(Cl)c(C=O)s/c1=N\S(=O)(=O)c1ccccc1 | 13µM* | 20% | 14µM* | 3.5µM* | 8.9µM* | 14
Nc1cccc2cccnc12 | . | . | . | -13% | -38% | .
COc1ccc(C(=O)Nc2ccc3ccccc3c2)cc1 | . | 5µM* | i | 5% | -6% | ?
CN1CCCN(C(=O)c2cccc(-c3ccc(C=C4C(=O)Nc5ccc(Cl)cc54)o3)c2)CC1 | 7.7µM* | . | . | . | . | .
O=C(NNC(=S)NCc1ccccc1)c1ccccc1OC(F)F | -4% | 3% | i | 3% | -1% | -8
Cc1c(C(=O)NCC(C)(C)N2CCOCC2)cnn1-c1nccc(-c2cccs2)n1 | . | . | i | . | . | .
CCCCCn1c2c(c(=N)c3ccccc31)CCC2 | ? | -6% | i | ? | -51% | -18
Nc1ncn([C@@H]2O[C@H](CO)[C@@H](O)[C@@H]2O)c(=O)n1 | 5.4µM* | . | . | . | . | .
COc1ccccc1Nc1nn2c(=O)c3ccc(C(=O)NCCc4ccccc4)cc3nc2s1 | . | . | . | 2.2µM* | 3.2µM* | .
COC(=O)c1cc(=O)n(CCc2ccccc2F)c(=Nc2ccc(F)c(Cl)c2)s1 | 27µM* | ? | . | ? | -93% | -3
C=CC(=O)N1C/C(=C/c2ccc(F)cc2)C(=O)/C(=C\c2ccc(F)cc2)C1 | 5.6µM* | -3% | 7.1µM* | ? | 20µM* | 5
Cc1cccc(N2CCN(Cc3ccc([N+](=O)[O-])o3)CC2)c1C | -23% | 2% | i | -8% | -4% | -86*
O=C(/C=C/c1c(F)cccc1Cl)c1ccc(F)cc1 | -13% | -7% | i | ? | 16µM* | 1
NS(=O)(=O)c1ccc(S(=O)(=O)N2CCN(c3nc(-c4ccccc4)nc4ccccc34)CC2)cc1 | . | . | . | . | . | 4
CCOC(=O)N/N=C\c1ccc([N+](=O)[O-])s1 | ? | -9% | ? | 22µM* | -49% | -99*
CC(C)(C)c1ccc(C(=O)Nc2nnc(SCC(=O)NCC3CCCO3)s2)cc1 (stereo not given) | 16µM* | 0.89µM* | i | -3% | -7% | -93*
O=C(Nc1cccs1)Nc1ccc(F)cc1F | 6% | -11% | i | -21% | -33% | 17

Screens: PubChem, National Center for Advancing Translational Sciences (NCATS)
